Rtt109 Vps75: C. albicans Rtt109 histone acetyltransferase inhibition; purified Rtt109/Vps75, ThioGlo CoA-SH fluorescence, 4 h; inhibition, % at 34.9 µM; actives 0.16% (n = 330,000); AID 540336;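 active = inhibition of at least 50% in every replicate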
Target sequence (Q5AAJ8 whole entry, looked up): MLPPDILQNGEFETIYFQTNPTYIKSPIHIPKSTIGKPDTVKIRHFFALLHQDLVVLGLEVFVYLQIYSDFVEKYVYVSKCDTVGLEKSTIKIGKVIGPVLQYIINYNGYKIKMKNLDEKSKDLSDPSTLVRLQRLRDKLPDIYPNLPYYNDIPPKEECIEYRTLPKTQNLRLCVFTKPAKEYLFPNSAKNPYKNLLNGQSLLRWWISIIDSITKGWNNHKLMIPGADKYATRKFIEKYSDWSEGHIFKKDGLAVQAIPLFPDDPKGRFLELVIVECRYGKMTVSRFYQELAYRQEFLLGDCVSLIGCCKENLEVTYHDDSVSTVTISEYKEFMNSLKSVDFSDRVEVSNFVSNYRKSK
Platelet DG rel: platelet dense granule release activity | human platelet-rich plasma, SFLLRN dense granule ATP release, luminescence | inhibition, %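 (compounds screened at 7.5 µM in platelet-rich plasma)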 | actives 0.22% (n = 300,000) | AID 1663;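 active = mean replicate score, as percent of positive control, at or above 50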
PHOSPHO1 inh: inhibitors of human PHOSPHO1 phosphatase | inhibition, % at 13.3 µM | actives 1.1% (n = 290,000) | recombinant PHOSPHO1, absorbance phosphatase assay | Q8TCT1; in the data active = inhibition above about 60%
Target sequence (Q8TCT1 whole entry, looked up): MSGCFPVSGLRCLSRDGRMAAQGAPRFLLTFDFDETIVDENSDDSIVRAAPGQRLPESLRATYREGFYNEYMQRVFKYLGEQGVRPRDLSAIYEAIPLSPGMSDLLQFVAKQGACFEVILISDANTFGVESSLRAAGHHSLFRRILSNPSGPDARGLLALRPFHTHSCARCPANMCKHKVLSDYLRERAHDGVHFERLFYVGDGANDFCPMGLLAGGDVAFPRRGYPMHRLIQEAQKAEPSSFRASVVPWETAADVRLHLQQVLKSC
WT yeast gro inh: growth inhibition of WT yeast, mitochondrial fusion screen; mitochondrial fusion phenotypic screen, WT strain; inhibition, % at 10 µM; actives 2.1% (n = 190,000); AID 1362; in the data active = inhibition above about 58%; tested in S. cerevisiae
SKKanGAS inh: blocks kanamycin growth of S. pyogenes SKKanGAS strain. AID 1662. actives 1.3% (n = 300,000). BacTiter-Glo, 6 h. inhibition, % at 7.5 µM;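 active = mean replicate score, as percent of positive control median, at least 50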;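 note: strain carries kanamycin resistance gene driven by streptokinase promoter and grows in 40 µg/ml kanamycin; loss of luminescence reflects streptokinase promoter inhibition or plain growth inhibition; 0% = median of DMSO wells and 100% = positive control at its reference dose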
TPT1 inh: C. albicans TPT1 enzyme inhibition. inhibition, % at 5 µM. recombinant caTPT1, FP RNA substrate dephosphorylation. actives 0.81% (n = 300,000);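 active = inhibition above the mean of all tested compounds plus 3 SD, set per screening campaign, cut at about 24% in these data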;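 note: plate controls were DMSO alone for no effect and ferristatin control at 100 nM for full effect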
TPT1 inh confirm: TPT1 (C. albicans) inhibition, confirmation | recombinant caTPT1, fluorescence polarization, RNase T1 coupled | inhibition, % at 5 µM | actives 74% (n = 2,400) | shares compounds with TPT1 inh;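 active = inhibition above the primary screen limit, the mean inhibition of all tested compounds plus 3 SD, cut at about 25% in these data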
RNase T1 inh: RNase T1 inhibition in TPT1 counter-screen; RNase T1 cleavage, fluorescence polarization, 1536-well; actives 83% (n = 2,400); inhibition, % at 5 µM; shares compounds with TPT1 inh;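 active = inhibition above the solvent-only control well mean plus 3 SD, limit set per screening run, cut at about 23% in these data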;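 note: plate controls were DMSO wells with enzyme for no effect and wells without RNase T1 for full effect; inhibitors block cleavage so intact labeled substrate keeps polarization high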
* marks the source's active call; other numbers are inactive results. Shown are actives, neighbours in structure and some others; about 3.9% of the full set was active somewhere.

`Cc1ccccc1C(=O)N1CCC(C(=O)NC2CCCC2)CC1` gave Rtt109 Vps75 -3, Platelet DG rel -7, PHOSPHO1 inh 35, SKKanGAS inh 6 and TPT1 inh -2.
`CCc1cccc(OCCCn2ccnc2)c1` gave Rtt109 Vps75 -10, Platelet DG rel 1, PHOSPHO1 inh -6, WT yeast gro inh 11, SKKanGAS inh -1, TPT1 inh 36*, TPT1 inh confirm 3 and RNase T1 inh 9.
`O=C(Cc1ccsc1)NCc1ccccc1F` gave Rtt109 Vps75 0, Platelet DG rel -2, PHOSPHO1 inh 30, SKKanGAS inh 2 and TPT1 inh -1.
`CCCn1c(/C=C/c2ccco2)nc2ccccc21` gave Rtt109 Vps75 1, Platelet DG rel 1, PHOSPHO1 inh 9, WT yeast gro inh 9, SKKanGAS inh -8, TPT1 inh 25*, TPT1 inh confirm 38* and RNase T1 inh 51*.
Screening CCOC(=O)c1nn(-c2cccc(Cl)c2)c2nc(Nc3ccccc3)cc(=O)n12 returned Rtt109 Vps75 -3, Platelet DG rel -15, PHOSPHO1 inh -1, WT yeast gro inh -6, SKKanGAS inh 27 and TPT1 inh 0.
Cc1ccc(S(=O)(=O)Nc2ccc(C(=O)N3CCN(c4ccccc4O)CC3)cc2)cc1[N+](=O)[O-] was read as Rtt109 Vps75 21, Platelet DG rel -36, SKKanGAS inh 26 and TPT1 inh 4.
Screening CN(c1ccccc1)S(=O)(=O)c1cccc(C(=O)OCC(=O)NCc2ccccc2)c1 returned Rtt109 Vps75 0.
`O=c1c(/C=C(\O)c2ccc(F)cc2)nc2ccccc2n1-c1ccccc1` gave Rtt109 Vps75 9, Platelet DG rel 4, PHOSPHO1 inh 7, SKKanGAS inh 5, TPT1 inh 62*, TPT1 inh confirm 79* and RNase T1 inh 75*.
`O=C(Nc1ccn(-c2ccccc2)n1)c1ccccc1Br` gave Rtt109 Vps75 -24, Platelet DG rel 14, PHOSPHO1 inh -14, WT yeast gro inh -1, SKKanGAS inh -3, TPT1 inh 34*, TPT1 inh confirm 4 and RNase T1 inh 10.
`Cc1ccc(NC2=Nc3ccccc3N3C2=Nc2c(c(C)nn2-c2ccccc2)C3c2ccc(O)c(O)c2)cc1` (centres undefined) gave Rtt109 Vps75 2, PHOSPHO1 inh 29 and WT yeast gro inh 0.
`Cc1nn(-c2ccccc2)nc1C(=O)OCC(=O)N1CCC(C)CC1` gave Rtt109 Vps75 -2.
O=[N+]([O-])c1ccc(N2N=C(c3ccco3)CC2c2ccccc2)cc1 (centres undefined) was read as Rtt109 Vps75 -16, Platelet DG rel 8, PHOSPHO1 inh 27, WT yeast gro inh -24, SKKanGAS inh 19, TPT1 inh 135*, TPT1 inh confirm 107* and RNase T1 inh 108*.
`CN1CCN(S(=O)(=O)c2ccc(Sc3nnc(-c4cccs4)n3-c3ccccc3)nc2)CC1` gave Rtt109 Vps75 -3, Platelet DG rel 3, PHOSPHO1 inh 0, WT yeast gro inh -8, SKKanGAS inh -2, TPT1 inh 34*, TPT1 inh confirm 3 and RNase T1 inh 5.
Cc1ccc(S(=O)(=O)Nc2ccc(C(=O)NCCCn3ccnc3)cc2)cc1[N+](=O)[O-] was read as Rtt109 Vps75 -2.
`COc1ccc(CCc2cc(OC)c(OC)c(OC)c2)cc1` gave Rtt109 Vps75 4.
NC(=O)CC(NC(=O)Cc1cccc2ccccc12)c1ccc(NC2CCN(Cc3ccccc3)CC2)c([N+](=O)[O-])c1 (centres undefined) was read as Rtt109 Vps75 -17, Platelet DG rel 1, PHOSPHO1 inh 10, SKKanGAS inh 5, TPT1 inh 26*, TPT1 inh confirm 29* and RNase T1 inh 40*.
`Cc1nnc(N2CCOCC2)c2nn(-c3cccc(Cl)c3)c(C)c12` gave Rtt109 Vps75 13, Platelet DG rel -16, PHOSPHO1 inh 1, WT yeast gro inh 5, SKKanGAS inh 7, TPT1 inh 28*, TPT1 inh confirm 69* and RNase T1 inh 76*.
Screening O=C(O)C1Nc2ccc(Br)cc2C2C=CCC12 (centres undefined) returned Rtt109 Vps75 1, Platelet DG rel -4, SKKanGAS inh 10, TPT1 inh 29*, TPT1 inh confirm 11 and RNase T1 inh 21.
Screening CCN(CC)c1ccc(/C=C/C(=O)C2C(=O)C=C(C)OC2=O)cc1 (centres undefined) returned Rtt109 Vps75 4, Platelet DG rel -2, PHOSPHO1 inh -1, WT yeast gro inh 24, SKKanGAS inh 8, TPT1 inh 48*, TPT1 inh confirm 33* and RNase T1 inh 40*.
N#C/C(=C/c1ccc(-c2ccc(S(N)(=O)=O)cc2)o1)c1nc2ccccc2s1 was read as Rtt109 Vps75 -4, PHOSPHO1 inh -6, WT yeast gro inh 18, TPT1 inh 73*, TPT1 inh confirm 41* and RNase T1 inh 50*.
`COc1cc(/C=C(\C#N)C(=O)Nc2ccc3c(c2)OCCO3)ccc1O` gave Rtt109 Vps75 0, Platelet DG rel 5, PHOSPHO1 inh -6, SKKanGAS inh -1, TPT1 inh 57*, TPT1 inh confirm 71* and RNase T1 inh 77*.
Screening CCOC(=O)C1(Cc2cccc(Cl)c2)CCCN(C(=O)c2ccc(COC)s2)C1 (centres undefined) returned Rtt109 Vps75 3, Platelet DG rel -20, PHOSPHO1 inh 17, SKKanGAS inh -4 and TPT1 inh 0.
`CCOC(=O)c1cc2ccc3ccccc3c2oc1=O` gave Rtt109 Vps75 -364, Platelet DG rel 9, PHOSPHO1 inh 36, SKKanGAS inh -3 and TPT1 inh 0.
For CCN(CC)CCCNc1nc(CN2CCOCC2)nc2sc3c(c12)CCC3 the results were Rtt109 Vps75 5, Platelet DG rel 7, PHOSPHO1 inh 53, WT yeast gro inh -11, SKKanGAS inh -2, TPT1 inh 35*, TPT1 inh confirm 8 and RNase T1 inh 9.
For N#C/C(=C/c1ccc(N2CCOCC2)o1)c1nc2ccccc2[nH]1 the results were Rtt109 Vps75 -5, PHOSPHO1 inh 14, WT yeast gro inh 12, TPT1 inh 180*, TPT1 inh confirm 164* and RNase T1 inh 152*.

Screens as filed in PubChem.
